Pol eta inh-1: DNA polymerase eta (human) inhibition | recombinant Pol eta, fluorescent DNA replication assay | Potency, µM (titrated, usually from 114 µM), hits mostly inhibitors | actives 1.2% (n = 390,000) | AID 588591
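Pol eta (10 nM) was preincubated with compounds for 15 min at room temperature, after which fluorescent replication substrate (50 nM final) was added to start the reaction. Fluorescence was read kinetically at 0 and 10 min.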
Pol beta inh: DNA polymerase beta (human) inhibition | actives 1.3% (n = 340,000) | P06746 | Potency, µM (series often up to 114 µM), usual class: inhibitors | Pol beta primer extension/strand displacement, fluorescence kinetic
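Curves were derived by four-parameter Hill fits of normalized qHTS data. The kinetic fluorescent primer-extension read was taken at 0 and 10 min after 50 nM substrate, following a 15 min room-temperature preincubation of 10 nM enzyme with compounds.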
FEN1 inh-1: inhibitors of human flap endonuclease 1 | P39748 | Recombinant FEN1 flap cleavage, fluorescence, 15 min | Potency, µM (titrated, usually from 114 µM), usual class: inhibitors | actives 0.35% (n = 390,000); also: nearly all actives have a fitted effect of over 65% in size
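Enzyme 10 nM, 15 min RT preincubation with compound; start with substrate 50 nM final; reads at 0 and 15 min; qHTS titration, four-parameter Hill fit.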
Pol kappa inh-1: blocks human DNA polymerase kappa activity. purified Pol kappa, fluorescent DNA synthesis assay, 10 min. Potency, µM (series often up to 107 µM), usual class: inhibitors. actives 0.53% (n = 400,000). AID 588579
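10 nM Pol kappa preincubated 15 min at room temperature with compounds, then reaction started with substrate at 50 nM final. Fluorescence read kinetically at 0 and 10 min; buffer-only wells served as negative control.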
Pol iota inh: inhibitors of human DNA polymerase iota. Pol iota fluorescent replication assay, 10 min. Potency, µM (doses to about 115 µM), usual class: inhibitors. actives 1% (n = 390,000)
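Pol iota at 10 nM preincubated 15 min with compounds at room temperature; reaction started with fluorescent substrate, 50 nM final. Fluorescence read kinetically at 0 and 10 min; buffer-only wells as negative control.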
WRN helicase inh-1: inhibitors of human WRN helicase; Potency, µM (top dose mostly 114 µM), most hits filed as inhibitors; actives 0.46% (n = 360,000); WRN helicase unwinding, fluorescent forked duplex, kinetic; Q14191; AID 651768; also: nearly all actives have a fitted effect of over 55% in size
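WRN at 20 nM final was preincubated with compound for 15 min at room temperature; reaction started with 100 nM forked duplex oligonucleotide carrying fluorophore and quencher plus 2 mM ATP (final). Unwinding followed kinetically by red fluorescence (ex 525/em 598 nm).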
Pol kappa inh-2: Pol kappa (human) inhibition, cherry-pick confirmation; shares compounds with Pol eta inh-1; purified Pol-kappa, fluorescent strand-displacement substrate; Potency, µM, usual class: inhibitors; actives 76% (n = 920); AID 720501
Pol eta inh-2: Pol eta (human) inhibition, cherry-pick confirmation; shares compounds with Pol eta inh-1; Pol eta primer extension, TAMRA/BHQ fluorescence, 10 min; Potency, µM, hits mostly inhibitors; actives 64% (n = 2,600)
FEN1 inh-2: FEN1 inhibition, cherry-pick retest; actives 79% (n = 880); FEN1 flap cleavage, TAMRA/BHQ2 fluorogenic DNA substrate; Potency, µM, actives largely listed as inhibitors; AID 720498; shares compounds with FEN1 inh-1; also: nearly all actives have a fitted effect of over 60% in size
WRN helicase inh-2: confirmation of human WRN helicase inhibitors. shares compounds with WRN helicase inh-1. actives 63% (n = 610). WRN helicase DNA unwinding, fluorescence kinetic. Potency, µM (doses to about 57.1 µM), most hits filed as inhibitors; also: nearly all actives have a fitted effect of over 65% in size
TO DNA binding: DNA binding via thiazole orange displacement; shares compounds with WRN helicase inh-1; thiazole orange DNA binding displacement, fluorescence; Potency, µM (titrated, usually from 57.1 µM), usual class: inhibitors; actives 10% (n = 610); AID 720499;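 also: drop in dye fluorescence marks compound binding to DNA; nearly all actives have a fitted effect of over 60% in size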
BLM helicase inh: BLM helicase inhibition, WRN selectivity check; Potency, µM (top dose mostly 57.1 µM), hits mostly inhibitors; shares compounds with WRN helicase inh-1; actives 60% (n = 610); AID 720503; Recombinant BLM helicase DNA unwinding, red fluorescence; also: nearly all actives have a fitted effect of over 60% in size
Hits are given with their value; [ ] = another dose, or the depositor's remark. In the library only some 2.4% were active in any assay of this set; here they are far more common. Calls follow the shape of the dose curve; as a rule, active = well fitted curve in the direction sought with a large enough effect; inconclusive = small, poorly fitted or top-dose-only effect, or another doubt; inactive = no such curve, though single readings can be large; an effect the other way counts as inactive or inconclusive.

`O=C(/C=C/c1cccc2ccccc12)c1ccncc1` gave Pol eta inh-1 inconclusive, Pol beta inh inactive, FEN1 inh-1 inactive, Pol kappa inh-1 inactive, Pol iota inh inactive, WRN helicase inh-1 inconclusive, WRN helicase inh-2 inactive, TO DNA binding inactive and BLM helicase inh inactive.
COc1cc(/C=C2\SC(=S)N(Nc3ncc(C(F)(F)F)cc3Cl)C2=O)ccc1O was read as Pol eta inh-1 inconclusive, Pol beta inh 14.1µM, FEN1 inh-1 inconclusive, Pol kappa inh-1 inactive, Pol iota inh 14.1µM, WRN helicase inh-1 31.6µM, Pol kappa inh-2 inconclusive, WRN helicase inh-2 7.64µM, TO DNA binding inactive and BLM helicase inh 6.07µM.
Nc1nc2[nH]cc(CCc3ccc(C(=O)NC(CCC(=O)O)C(=O)O)cc3)c2c(=O)[nH]1 (configuration not stated) was read as Pol kappa inh-1 inactive[19.4 µM].
Screening O=C(Nc1ccc2oc(-c3ccccc3)nc2c1)c1cc(-n2cnnc2)ccc1Cl returned Pol eta inh-1 inactive, Pol beta inh inconclusive, FEN1 inh-1 inconclusive, Pol kappa inh-1 inactive, Pol iota inh 35µM, WRN helicase inh-1 inactive and FEN1 inh-2 48.
For O=C1ON=C(c2ccc([N+](=O)[O-])cc2)/C1=C/c1ccccc1O the results were Pol eta inh-1 inconclusive, Pol beta inh inactive, FEN1 inh-1 inactive, Pol kappa inh-1 inactive, Pol iota inh inconclusive, WRN helicase inh-1 inconclusive, WRN helicase inh-2 inactive, TO DNA binding inactive and BLM helicase inh inactive.
Screening O=C1/C(=C/c2ccco2)CCC1C1CCCC1 (configuration not stated) returned Pol eta inh-1 inactive, Pol beta inh inactive, FEN1 inh-1 inactive, Pol kappa inh-1 inactive, Pol iota inh inactive and WRN helicase inh-1 inactive.
CN(Cc1cccs1)c1ncnc2ccc(-c3ccc4cn(C)nc4c3)cc12 was read as FEN1 inh-2 67.
`Cc1nc(S/C(=C/c2ccc(-c3cc(Cl)ccc3C)o2)C(=O)O)n[nH]1` gave Pol eta inh-1 inconclusive, Pol beta inh inconclusive, FEN1 inh-1 inconclusive, Pol kappa inh-1 inconclusive, Pol iota inh inconclusive and WRN helicase inh-1 inactive[11.6 µM].
For COc1cc(NS(=O)(=O)c2ccc(NC(=S)NC(=O)c3sc4cc(F)ccc4c3Cl)cc2)nc(OC)n1 the results were Pol eta inh-1 45µM, Pol beta inh inactive, FEN1 inh-1 inconclusive, Pol kappa inh-1 inactive, Pol iota inh inconclusive, WRN helicase inh-1 inconclusive, Pol eta inh-2 43, FEN1 inh-2 inconclusive, WRN helicase inh-2 22µM, TO DNA binding inactive and BLM helicase inh 24µM.
Screening Cc1c2ccncc2cc2c1[nH]c1ccccc12 returned Pol eta inh-1 inactive, FEN1 inh-1 17.8µM, Pol kappa inh-1 inactive, Pol iota inh inconclusive, WRN helicase inh-1 inactive[11.6 µM] and FEN1 inh-2 16.9.
Screening N#C/C(=C\c1ccc(N2CCOCC2)o1)C(=O)NCC1CCCO1 (configuration not stated) returned Pol eta inh-1 inactive, Pol beta inh inconclusive, FEN1 inh-1 inactive, Pol kappa inh-1 inactive, Pol iota inh inactive and WRN helicase inh-1 inactive.
